In the library only some 12% were active in any assay of this set; here they are far more common.
L3MBTL1 inh – qHTS Assay for the Inhibitors of L3MBTL1; Lethal(3)malignant brain tumor-like protein 1 (Homo sapiens), Q9Y468; AlphaScreen L3MBTL1–H3K9me1 peptide binding; Potency, µM (top dose mostly 57.1 µM), without a hit: at the highest dose activity, negative = inhibition, hits mostly inhibitors; 230,000 compounds, 0.66% hits; AID 485360, 2010; note: % is set by controls: 0 for no effect and ±100 for the full control effect; nearly all actives have a fitted effect of over 60% in size
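Displacement of a biotinylated histone H3(1-15) peptide monomethylated at Lys9 (75 nM) from L3MBTL1 (50 nM) was measured by AlphaScreen after a 30 min room-temperature compound incubation; cefsulodin titration served as intraplate control.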
Sfp PPTase inh – qHTS Assay for Inhibitors of Bacillus subtilis Sfp phosphopantetheinyl transferase (PPTase) | Potency, µM, for inactives: largest response in the series, negative = inhibition, actives largely listed as inhibitors | 310,000 compounds, 3.5% hits | Biochemical Sfp PPTase activity, qHTS;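 note: the enzyme is Sfp with the accession as filed and its product quenches rhodamine fluorescence; 0% = enzyme reaction without inhibitor and -100% = no enzyme wells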
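Fluorescence-quenching assay: 15 nM Sfp-PPTase preincubated 15 min at room temperature with compound, then 5 uM rhodamine-CoA and 12.5 uM BHQ-2-labelled YbbR peptide added. Fluorescence (ex 525/em 598 nm) read at start and after 30 min; difference gives rate.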
G9a inh – qHTS Assay for Inhibitors of Histone Lysine Methyltransferase G9a; G9a H3K9 monomethylation, AlphaScreen, 2 h; 350,000 compounds, 8.8% hits; Potency, µM (top dose mostly 102 µM), for the others: at the highest dose activity, negative = inhibition, actives largely listed as inhibitors; Histone-lysine N-methyltransferase EHMT2 (Homo sapiens), Q96KQ7; note: % is set by controls: 0 for no effect and ±100 for the full control effect; nearly all actives have a fitted effect of over 75% in size
Target sequence (Q96KQ7 913-1193 limits assumed): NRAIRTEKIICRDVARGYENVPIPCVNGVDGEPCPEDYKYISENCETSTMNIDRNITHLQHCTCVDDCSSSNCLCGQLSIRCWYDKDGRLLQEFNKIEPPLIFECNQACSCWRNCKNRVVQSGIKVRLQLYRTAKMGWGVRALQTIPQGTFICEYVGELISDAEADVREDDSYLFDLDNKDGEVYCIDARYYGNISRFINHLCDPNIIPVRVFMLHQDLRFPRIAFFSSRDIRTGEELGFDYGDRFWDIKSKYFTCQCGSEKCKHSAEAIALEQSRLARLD
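Step 1: enzyme (final 20 nM) with compound, 15 min RT. Step 2: substrate peptide 500 nM and SAM 20 uM, 2 h RT. Step 3: anti-H3K9me1 antibody and AlphaScreen beads, 10 min, then plate read.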
BAZ2B inh – qHTS Assay for Inhibitors of BAZ2B; Bromodomain adjacent to zinc finger domain protein 2B (Homo sapiens), Q9UIF8; AlphaScreen BAZ2B-H3K14Ac peptide displacement; Potency, µM (titrated, usually from 114 µM), for the others: at the top dose activity change, negative = inhibition, hits mostly inhibitors; 360,000 compounds, 4.4% hits; AID 504333, 2011; note: % is set by controls: 0 for no effect and ±100 for the full control effect; nearly all actives have a fitted effect of over 60% in size
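In this displacement format the biotinylated H3(5-23) peptide acetylated at Lys14 serves as ligand at 50 nM, with BAZ2B at 50 nM in PBS pH 7.4 containing 0.01% Tween-20. Donor and acceptor beads are 10 ug/mL final.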
HP1b binding inh – HTS for Inhibitors of HP1-beta Chromodomain Interactions with Methylated Histone Tails | Chromobox protein homolog 1 (Homo sapiens), P83916 | 390,000 compounds, 0.56% hits | Potency, µM (top dose mostly 114 µM), inactives show top-dose activity change, negative = inhibition, actives largely listed as inhibitors | AID 540317, 2011 | AlphaScreen HP1-beta / biotin-H3K9me3 peptide binding; note: nearly all actives have a fitted effect of over 70% in size
Target sequence (P83916 whole entry, looked up): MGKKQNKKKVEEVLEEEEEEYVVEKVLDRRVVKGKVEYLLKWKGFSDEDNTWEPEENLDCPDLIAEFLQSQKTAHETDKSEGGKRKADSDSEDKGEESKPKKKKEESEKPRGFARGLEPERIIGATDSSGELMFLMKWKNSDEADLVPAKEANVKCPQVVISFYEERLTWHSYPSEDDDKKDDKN
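HP1-beta protein (50 nM final) preincubated 30 min at room temperature with biotinylated H3(1-18)K9me3 peptide (50 nM) in PBS pH 7.4, 0.01% Tween-20, then compound added for 30 min. AlphaScreen streptavidin donor/nickel chelate acceptor beads (10 ug/mL final), 30 min dark, luminescence read.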
JMJD2A Tudor inh – qHTS Assay for Inhibitors of JMJD2A-Tudor Domain; AlphaScreen JMJD2A-Tudor / H3K4me3 peptide binding; Lysine-specific demethylase 4A (Homo sapiens), O75164; AID 504339, 2011; Potency, µM (highest dose often 114 µM), inactives show at the top dose activity change, negative = inhibition, usual class: inhibitors; 390,000 compounds, 4.4% hits; note: % is set by controls: 0 for no effect and ±100 for the full control effect; nearly all actives have a fitted effect of over 50% in size
* = called active by the depositor; ? = inconclusive; . = no result shown; [ ] = another dose, or the depositor's remark. Calls come from the whole dose curve; as a rule, active = well fitted curve in the direction sought with a large enough effect; inconclusive = small, poorly fitted or top-dose-only effect, or another doubt; inactive = no such curve, though single readings can be large; an effect the other way counts as inactive or inconclusive. Potency is the fitted concentration of half-maximal effect.

SMILES	L3MBTL1 inh	Sfp PPTase inh	G9a inh	BAZ2B inh	HP1b binding inh	JMJD2A Tudor inh
CCN(CC)CCN(C(=O)c1ccc(Br)s1)c1nc2cc3c(cc2s1)OCCO3	.	-21.2%	50.1µM*	.	35.7%	-12.7%
CCOC(=O)/C(C#N)=C1\SS/C(=C(/C#N)C(=O)OCC)S1	.	10µM*	1.58µM*	?	.	.
O=C(c1ccc([N+](=O)[O-])cc1)N1CCN(Cc2ccccc2)CC1	-9.8%	2.5%	-39.1%[59 µM]	-18.1%	16.9%	-9.3%
Cn1c(SCC(=O)N/N=C/c2cccnc2)nnc1-c1ccccc1	6.9%	8.8%	23.3%[59 µM]	1.4%	25.7%	10.8%
O=[N+]([O-])c1ccc2c(c1)nc(CO)n2Cc1ccccc1	3.9%	8.0%	.	5.0%	16.5%	2.0%
N#CC1=C(N)NC(=S)C(C(N)=O)C1c1ccc([N+](=O)[O-])cc1 (stereo not given)	-4.8%	1µM*	.	-34.0%	7.1%	89.1µM*
CCOc1ccc(NC(=O)CSc2oc(-c3cccs3)nc2S(=O)(=O)c2ccc(C)cc2)cc1	.	.	10.2%[59 µM]	-30.4%	50.5%	-27.6%
C/C(=N\N1CCN(Cc2ccccc2)CC1)c1ccco1	-2.0%	20.5%	-1.6%	-21.6%	59.9%	-5.8%
CCN(CC)S(=O)(=O)c1cc(NC(=O)C2=COCCO2)ccc1Cl	-11.7%	.	50.1µM*	-2.3%	-5.8%	-26.0%
COc1ccc2nc(N(CCN(C)C)C(=O)/C=C/c3cccs3)sc2c1	.	-2.8%	14.1µM*	.	28.5%	-27.4%
COC(=O)[C@H](C)NC(=O)C/C=C\[C@@H](C)[C@@H](CO)OC	.	-5.8%	.	.	.	.
COc1ccc(NC(=O)C(c2ccccn2)N(C(C)=O)c2ccc(C)cc2)cc1 (stereo not given)	0.7%	-3.7%	-19.5%	2.3%	33.8%	-4.8%
COc1ccc(C(=O)Cn2c(Br)nc3c2c(=O)n(C)c(=O)n3C)cc1OC	2.3%	-24.2%	13.7%	13.1%	30.1%	9.7%
C/C(=C/c1oc2ccc(O)cc2c1[N+](=O)[O-])N(C)C	.	70.8µM*	79.4µM*	?	1.9%	2.4%[57.1 µM]
COc1ccc(OCc2ccc(-c3nc(C#N)c(N4CCN(c5cccc(Cl)c5)CC4)o3)o2)cc1	.	.	-28.2%[59 µM]	-29.4%	28.0%	-17.2%
C[C@@H]1O[C@@H](OC2O[C@@H](COc3cc(O)c4c(=O)cc(-c5ccc(O)cc5)oc4c3)[C@@H](O)[C@@H](O)[C@@H]2O)[C@H](O)[C@H](O)[C@H]1O (stereo not given in full)	.	7.3%	.	.	.	.
O=C(CC1N=C2c3ccccc3N=C(SCC(=O)Nc3ccccc3F)N2C1=O)NCc1cccs1 (stereo not given)	.	.	14.1µM*	?	-3.8%	-25.7%
COC(=O)c1ccc2nc(C)cc(Nc3ccc(N(C)C)cc3)c2c1	?	-5.8%	50.1µM*	39.8µM*	-5.1%	?
C=CCn1c(COC)nnc1SCC(=O)c1ccc(F)cc1	-4.0%[11.4 µM]	?	3.55µM*	25.7%	-40.6%	39.8µM*
c1csc(CNCCCN2CCOCC2)c1	2.6%	17.0%	?	-7.8%	23.8%	-9.7%
Cc1c(N)cccc1[N+](=O)[O-]	9.0%	.	-2.9%[0.501 µM]	-6.7%	3.2%	-2.8%
Cc1cc(NCCCn2ccnc2)n2ncc(-c3ccc(Cl)cc3)c2n1	-2.3%	-4.9%	37.1%[59 µM]	?	-2.3%	?
O=C1N[C@@H](Cc2c[nH]c3ccccc23)COC(=O)[C@@H](Cc2ccc(F)cc2)CC/C=C/C[C@@H]1CC(=O)N(CCO)Cc1ccccc1	-16.0%	.	.	.	9.4%	?
CCOc1cccc(=O)c2c(C)n(C)c(C)c12	?	-12.4%	-13.2%[59 µM]	56.2µM*	-25.0%	?
Cc1cc(C)c(C(=O)CSc2nnc(C)c(=O)[nH]2)cc1C	22.0%	7.8%	39.8µM*	-13.5%	31.2%	-5.1%
SMILES	L3MBTL1 inh	Sfp PPTase inh	G9a inh	BAZ2B inh	HP1b binding inh	JMJD2A Tudor inh
CC1=C(C(=O)N2CCOCC2)C(c2ccc(Cl)cc2)NC(=S)N1 (stereo not given)	20.6%	-7.1%	70.8µM*	21.6%	48.7%	-6.2%
COc1ccc(C(=O)NNC(=O)C(=O)NC(C)c2ccccc2)cc1OC (stereo not given)	.	10.0%	6.31µM*	-12.6%	40.4%	-3.2%
O=C(O)c1cc2c([nH]c1=O)CCCC2	0.8%[11.4 µM]	-2.0%	?	-35.2%	36.0%	?
CN1CCN(CCC(=O)Nc2ccccc2)CC1	-5.0%	9.2%	.	1.2%	42.8%	-9.0%
O=C(NN=Cc1ccccc1C(=O)O)C(=O)NN=Cc1ccccc1C(=O)O	.	.	.	.	12.3%[57 µM]	50.1µM*
CCOc1cccc(CNCCO)c1OCc1ccc(Cl)cc1Cl	5.2%	?	11.7%[59 µM]	5.6%	16.0%	-11.1%
Cc1ccccc1CNC(=O)c1ccc2[nH]c(C)c(C)c2c1	.	.	?	39.8µM*	-16.0%	50.1µM*
CC1C/C(=N/Nc2nc3ccccc3[nH]2)CC(C)(C)C1 (stereo not given)	-11.7%	-16.2%	25.4%[59 µM]	?	15.2%	?
O=C(NC(=S)Nc1cnc2ccccc2c1)c1ccccc1	-9.7%	56.2µM*	?	-37.9%	38.3%	-12.7%
CCc1ccc2c(COC(=O)c3n[nH]c4ccccc34)cc(=O)oc2c1	-9.6%	-9.0%	35.5µM*	-1.5%	41.5%	?
O=[N+]([O-])c1ccc(Nc2nc(NC3CCCCC3)nc(N3CCCC3)n2)cc1	.	1.6%	11.2µM*	?	-3.8%	?
O=c1nc(Nc2cccc(Cl)c2)oc2cc(Cl)oc(=O)c12	-9.1%	-3.0%	50.1µM*	?	32.6%	-21.7%
Cc1ccc(OCC(COCc2ccccc2)NC(C)C)cc1 (stereo not given)	.	.	.	.	?	1.41µM*
COc1ccc(C(CCNCc2ccc(N(C)C)cc2)c2ccccc2)cc1 (stereo not given)	.	-3.0%	0.5%[2.33 µM]	11.2µM*	39.8µM*	25.1µM*
CC(=O)Nc1ccc(C=NNc2ccc([N+](=O)[O-])cc2S(=O)(=O)Nc2ccccc2C(=O)O)cc1	-0.4%	.	.	.	12.4%	?
Cc1cc(C)nc(Nc2n[nH]c(COc3ccccc3)n2)n1	1.3%	9.3%	-0.1%[59 µM]	-3.2%	-3.5%	31.6µM*
C=C(c1cccc2ccccc12)P(=O)(O)O	?	0.7%	15.8µM*	12.5%	47.0%	?
O=C(c1cccc(F)c1)N1CCC[C@@]2(CCN(c3ccccn3)C2)C1	.	9.0%	-5.6%[12.7 µM]	.	.	.
